High-throughput results deposited in PubChem by National Center for Advancing Translational Sciences (NCATS).
Hits are enriched below; roughly 1.4% of the tested compounds scored in any of these assays.
CCT modulator = cytosolic chaperonin activity modulation; purified chaperonin ATPase assay, HTRF ADP detection, 30 min; activity change, % (concentration not given with the values), hits read low; 360,000 compounds, 0.3% hits; AID 651819; in the data active means activity change below about -30%; further: on the % scale 0 is the no-effect control and ±100 the full control effect
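Enzyme 40 or 20 nM (batch-dependent) in Tris pH 7.4/KCl/MgCl2/DTT; cpd 76 uM single point; ATP 10 uM; 30 min 37 °C; Transcreener ADP HTRF detection, 30 min RT; ratio 665/615.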
ALOX12 inh = blocks human arachidonate 12S-lipoxygenase; P18054; Potency, µM (highest dose often 108 µM), inactives show at the top dose activity change, negative = inhibition, usual class: inhibitors; 580,000 compounds, 1.1% hits; purified 12hLO, xylenol orange hydroperoxide absorbance; further: potency means the concentration at half of the fitted maximal effect; on the % scale 0 is the no-effect control and ±100 the full control effect
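Hydroperoxide product was detected by ferrous iron/xylenol orange as the 573 to 405 nm absorbance ratio. Arachidonic acid at 40 uM (final) was turned over for 30 min at room temperature by 150 nM human 12hLO, pH 7.0 Hepes buffer, after 15 min compound preincubation.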
PINK1 modulator = changes PINK1 expression. 410,000 compounds, 0.2% hits. Potency, µM (highest dose often 76.6 µM), inactives show at the top dose activation (PINK1 increase), usual class: activators. AID 624263. PINK1 immunofluorescence, high-content cytometry, 24 h; active means well fitted activation curve with a large enough effect; inconclusive means small, poorly fitted or top-dose-only effect; cell line not stated here; further: potency means the concentration at half of the fitted maximal effect; % of control where 0% means no effect; nearly all actives have a fitted effect of over 65% in size
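A stable cell line was treated with compounds at 5 concentrations for 24 hours, with CCCP as control. PINK1 levels and mitochondrial localization were measured by immunofluorescence with mitochondrial, cell and nuclear markers after fixation, read by laser-scanning cytometry.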
ASM inhibitor = human S-ASM enzyme inhibition; P17405; placental ASM, HMU-PC fluorogenic substrate, 60 min; Potency, µM (highest dose often 57.5 µM), inactives show at the top dose activity change, negative = inhibition, actives largely listed as inhibitors; 340,000 compounds, 0.006% hits; AID 504937; further: potency means the concentration at half of the fitted maximal effect
Target sequence (P17405 47-631 limits assumed): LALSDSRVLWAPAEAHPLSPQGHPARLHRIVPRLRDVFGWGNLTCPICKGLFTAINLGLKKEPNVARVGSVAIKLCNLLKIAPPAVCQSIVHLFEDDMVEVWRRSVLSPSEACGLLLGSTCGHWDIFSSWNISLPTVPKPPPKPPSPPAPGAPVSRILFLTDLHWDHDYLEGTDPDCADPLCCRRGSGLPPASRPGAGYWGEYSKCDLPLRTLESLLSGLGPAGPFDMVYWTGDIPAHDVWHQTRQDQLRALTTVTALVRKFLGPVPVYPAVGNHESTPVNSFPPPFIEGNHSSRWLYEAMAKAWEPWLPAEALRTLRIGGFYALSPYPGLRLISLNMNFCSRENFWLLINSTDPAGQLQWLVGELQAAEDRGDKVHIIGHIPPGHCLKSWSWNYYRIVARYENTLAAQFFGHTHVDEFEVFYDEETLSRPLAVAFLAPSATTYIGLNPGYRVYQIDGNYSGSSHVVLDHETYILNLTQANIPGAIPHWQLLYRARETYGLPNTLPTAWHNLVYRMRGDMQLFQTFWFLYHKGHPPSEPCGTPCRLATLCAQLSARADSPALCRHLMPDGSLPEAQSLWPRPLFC
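Human placenta-derived ASM enzyme was preincubated with compound for 10 minutes at room temperature, then given fluorogenic substrate HMU-PC0 (9 uM final) for 60 minutes at 37 °C; a pH 10 stop preceded fluorescence reading at Ex 386/Em 447 nm.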
MmCpn inh = M. maripaludis TRiC chaperonin inhibition | purified Mm-Cpn ATPase, ADP Transcreener TR-FRET | Potency, µM (series often up to 76.9 µM), for inactives: top-dose activity, negative = inhibition, hits mostly inhibitors | 330,000 compounds, 0.031% hits | AID 504842; further: potency means the concentration at half of the fitted maximal effect; on the % scale 0 is the no-effect control and ±100 the full control effect; nearly all actives have a fitted effect of over 80% in size
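Inhibition of chaperonin ATP hydrolysis is measured as reduced ADP production, detected by competitive TR-FRET in which signal falls with ADP. Final enzyme 25 nM and ATP 10 uM, reacted 30 min at 37°C.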
p53 reactivation = re-activators of mutant p53 | 320,000 compounds, 0.063% hits | Potency, µM (series often up to 92.2 µM), inactives show at the highest dose activity change, positive = activation, most hits filed as activators | H1299 p53-A138V BP100-luciferase reporter, luminescence, 24 h | AID 504706; further: potency means the concentration at half of the fitted maximal effect; % of control where 0% means no effect; nearly all actives have a fitted effect of over 45% in size
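p53-null H1299 cells stably carrying temperature-sensitive p53-A138V and a BP100-luciferase reporter were pinned with compounds (4-point, 1:5 series) and held 24 hrs at 37 deg C. Luminescence was read 10 min after detection reagent.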
Starred values were filed as active, the others as inactive; i = inactive; ? = inconclusive; · = no result given; [ ] = remark or other dose. Unless noted, the call rests on the fitted dose curve; in most records, active means well fitted curve in the direction sought with a large enough effect; inconclusive means small, poorly fitted or top-dose-only effect, or another doubt; inactive means no such curve, though single readings can be large; an effect the other way counts as inactive or inconclusive.

SMILES	CCT modulator	ALOX12 inh	PINK1 modulator	ASM inhibitor	MmCpn inh	p53 reactivation
O=C(NN=Cc1ccc(F)cc1)c1cccc(S(=O)(=O)N2CCCC2)c1	-1.6	15.8µM*	0.3%	0.9%	0.6%	4.1%
C/C(=N/NC(=S)NCc1ccccc1)c1ccncc1	·	-5.1%	·	·	·	·
CCOc1ccc(-c2[nH]ncc2-c2ccc(Br)cc2)c(O)c1	·	28.2µM*	·	·	·	·
O=C(O)CN1C(=O)/C(=C\c2cc(Br)ccc2OCc2ccc([N+](=O)[O-])cc2)SC1=S	3.0	8.91µM*	0.3%	-1.1%	0.8%	20.0%
Cc1nc2c(ccc3c(C)c(C)[nH]c32)s1	·	28.2µM*	·	·	·	·
COc1ccc(CNC(=O)c2sc(NCCc3ccccc3)nc2C)cc1	·	-7.2%	·	·	·	·
Cn1cccc1/C=N/n1c(-c2ccc(Cl)cc2)n[nH]c1=S	0.3	?	6.9%	2.7%	1.0%	-2.5%
O=C1C=CC(=O)N1CCCCCCCCCCN1C(=O)C=CC1=O	-1.9	2µM*	-1.8%	1.3%	·	·
CCn1c(SCC(=O)Nc2ccc(C(C)C)cc2)nc2c(=O)[nH]cnc21	·	5.6%	·	·	·	·
OCC[n+]1ccc(/C=C/c2c[nH]c3ccccc23)cc1	-0.1	?	39.8µM*	-15.0%	1.7%	2.7%
Cc1ccc(-c2ccc3cc(C)ccc3n2)cc1	·	3.1%	·	·	·	·
O=C(/C=C/c1ccc([N+](=O)[O-])cc1)/C=C/c1ccco1	·	17.8µM*	·	·	-5.4%	-19.0%
CCc1ccc(Cn2nc(C3CC3)nc2-c2cnn(C)c2)cc1	·	-14.1%	·	·	·	·
Oc1ccccc1/C=N/n1c(COc2ccccc2)n[nH]c1=S	-5.0	19.7%	0.7%	17.5%	3.3%	3.6%
Cc1ccsc1C(=O)N1CCC2(CC1)NC(=O)N(c1ccccc1)N2	·	7.08µM*	·	·	·	·
Cc1ccc(S(=O)(=O)Nc2ccc(Cl)cc2O)cc1	·	28.2µM*	·	·	·	·
Nc1c(C(=O)N2CCOCC2)sc2nc(N3CCOCC3)c3c(c12)CCCC3	-1.0	39.8µM*	-0.5%	i	-8.2%	-2.5%
COC(=O)[C@@H]1Cc2c([nH]c3ccccc23)[C@@H]2C[C@@H](NCCCn3ccnc3)C[C@@H](c3ccc(F)c(F)c3)N12	·	104.1%	·	·	·	·
Cc1ccc(-c2ccccc2NC(=O)CS(=O)CC(=O)Nc2ccc(C)c(Cl)c2)o1 (configuration not stated)	1.0	39.8µM*	9.2%	-8.8%	-0.2%	2.0%
O=C(Nc1ccc(Cl)cc1)Nc1cccnc1	-0.5	-28.6%	3.1%[38.3 µM]	-1.2%	-0.4%	18.4%
CCc1ccccc1N1CSC2=C(C#N)C(c3cc(OC)c(OC)cc3OC)CC(=O)N2C1 (configuration not stated)	0.8	?	3.2%	2.5%	-17.2%	-1.5%
Cc1ccc(C(=O)N2CCC3(CC2)NC(=O)N(c2ccccc2)N3)cc1	·	1.26µM*	·	·	·	·
Cc1cccnc1NC(=O)c1cccc(S(=O)(=O)N2CCN(c3ccccc3)CC2)c1	-1.6	-1.4%	-2.7%	-0.8%	0.9%	2.2%
Cc1oc(-c2ccccc2)nc1C(=O)NCC(C)(C)N1CCOCC1	·	40.3%	·	·	·	·
N#CCCn1cc(-c2csc(NC3CC3)n2)c2ccccc21	·	14.1µM*	·	·	·	·
SMILES	CCT modulator	ALOX12 inh	PINK1 modulator	ASM inhibitor	MmCpn inh	p53 reactivation
C#CCOCCOCCOCCNc1nc(N2CCOCC2)nc(N2CCN(C(=O)[C@H](CCC(=O)O)n3cc(C(N)[C@H](C)CC)nn3)CC2)n1 (some centres not stated)	0.7	7.2%	-0.5%	8.1%	·	0.9%
O=C(CC1CCCCC1)N1CCC2(CC1)NC(=O)N(c1cccc(F)c1)N2	·	2.82µM*	·	·	·	·
COc1ccc(NC(=O)/C(C#N)=C\c2ccc(N3CCOCC3)o2)cc1	2.4	-28.0%	21.0%	?	-10.8%	3.4%
COc1cc(C2CC(=O)N3CN(c4ccccc4C)CSC3=C2C#N)cc(OC)c1OC (configuration not stated)	·	?	·	·	-6.2%	-3.1%
COc1ccc(N2CCN(C(CNC(=O)C(=O)NCCCO)c3ccco3)CC2)cc1 (configuration not stated)	-69.1*	4.8%	0.0%	-1.3%	1.3%	-0.8%
CC(=O)NC1=C(NC2CCS(=O)(=O)C2)C(=O)c2ccccc2C1=O (configuration not stated)	-44.2*	-27.5%	-0.3%	0.9%	-0.3%	-42.3%
Cc1ccc(-c2nc(S(=O)(=O)c3ccc(C)cc3)c(SCC(=O)Nc3ccc(F)cc3)o2)cc1	·	?	0.5%	·	·	·
O=C(NN1C(=O)/C(=C/C=C/c2ccco2)SC1=S)c1ccncc1	1.0	50.1µM*	-0.7%	-8.6%	-5.4%	12.0%
CCCn1c(N)c(-c2csc(NC)n2)c(=O)n(C)c1=O	·	7.94µM*	·	·	·	·
Cc1ccc(-c2nc3ccc(Cl)cc3n2OC(C)C(=O)O)cc1 (configuration not stated)	-55.3*	-10.3%	1.0%	6.8%	0.4%	11.8%
O=C(c1ccc2c(c1)OCO2)N1CCC(c2nnc3n2CCNC3)CC1	·	10µM*	·	·	·	·
COc1ccc(-c2cc(NC=O)c3ncc(-c4ccc(OC)c(OC)c4)n3c2)cc1OC	-0.5	-5.7%	9.1%	·	·	·
CC(=O)NC1(C)CCN(Cc2cccc(Oc3ccccc3)c2)CC1	·	15.8µM*	·	·	·	·
Cc1ccccc1-n1nc2c(c1NC(=O)C(C)C)CS(=O)(=O)C2	-0.4	21.1%	3.3%	4.7%	-0.5%	1.9%
O=[N+]([O-])c1ccc(C=NNC(=S)NN=Cc2ccc([N+](=O)[O-])cc2)cc1	-1.0	?	1.0%	-2.7%	·	·
S=C(N/N=C1\CCCCC1C1CCCCC1)Nc1ccccc1 (configuration not stated)	·	15.8µM*	·	·	·	·
Cc1ccc(NC(=O)COC(=O)c2ccc(NC(=O)CC#N)cc2)cc1S(=O)(=O)N1CCOCC1	-1.0	16.2%	2.5%	-2.7%	31.6µM*	-4.2%
CCc1nc2c(OCc3ccc(Cl)cc3)cccn2c1N(C=O)Cc1ccccc1	2.3	?	19.7%	·	·	·
Oc1ccc(C2CCN(c3ccnc4ccccc34)CC2)cc1O	·	3.06µM*	·	·	·	·
COc1ccc2[nH]c(C[C@@H]3C[C@@H](C(C)C)[C@H](CN(C)C)C=C3C)nc2n1	·	92.7%[176 µM]	·	·	·	·
CC(C)(C)C(=O)Nc1cc(S(=O)(=O)Nc2ccc(Cl)cc2)ccc1O	-3.5	39.8µM*	5.9%	-3.1%	-0.8%	-3.8%
